Test results from PubChem BioAssay AID651704 (Broad Institute, 2012).
Several values for one entry are separate records, joined by “and”; a condition that tells them apart may be missing. Equal entries are not always repeated. About 1,600 (0.46%) of roughly 350,000 compounds were called active. The list comes from a sample in which actives are over-represented; it also holds similar structures and randomly drawn compounds. A number with no mark means an inactive call.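 Rule for the calls: active = every replicate reaching a set inhibition limit, whatever the replicate mean (cut at about 25% in these data); inconclusive = mean inhibition reaches that limit but some replicates miss it; inactive = the rest.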

These compounds were tested against Protein AF-9 (Homo sapiens) (UniProt P42568) (assay: MLL-AF4/AF9 protein interaction blockers – biochemical, AlphaScreen, biotin-AF4 peptide, FLAG-AF9, single point, primary screen (AID 651704;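 note: 0% = plate neutral control median and 100% = total signal loss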)). Details: biotin-AF4 peptide binding to FLAG-AF9, at 10 µM, active compounds read high.
Sequence of Protein AF-9 (Homo sapiens) (P42568 whole entry, looked up): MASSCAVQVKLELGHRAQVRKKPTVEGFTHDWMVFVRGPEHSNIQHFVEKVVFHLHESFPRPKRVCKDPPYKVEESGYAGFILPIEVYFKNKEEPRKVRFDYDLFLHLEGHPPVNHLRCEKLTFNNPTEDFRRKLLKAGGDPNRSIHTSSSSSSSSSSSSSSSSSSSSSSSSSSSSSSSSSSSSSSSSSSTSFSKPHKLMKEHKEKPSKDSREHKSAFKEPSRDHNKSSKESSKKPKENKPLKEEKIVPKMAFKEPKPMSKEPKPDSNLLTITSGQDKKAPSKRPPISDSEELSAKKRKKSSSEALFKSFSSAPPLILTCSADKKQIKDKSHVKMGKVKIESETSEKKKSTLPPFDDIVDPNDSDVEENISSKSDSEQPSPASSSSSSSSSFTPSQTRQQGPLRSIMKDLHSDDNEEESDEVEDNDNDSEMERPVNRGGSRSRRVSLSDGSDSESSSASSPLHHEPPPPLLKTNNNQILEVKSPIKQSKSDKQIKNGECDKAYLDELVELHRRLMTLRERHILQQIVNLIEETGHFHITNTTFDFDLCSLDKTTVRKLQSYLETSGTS

Row | SMILES | inhibition
1 | C[C@H]1CN([C@@H](C)CO)C(=O)c2c(c3ccccc3n2C)-c2ccccc2CO[C@H]1CN(C)Cc1ccc2c(c1)OCO2 | 1.72%
2 | CN1CCC(CN)(N2CCN(c3ccccc3)CC2)CC1 | 33.8% (active)
3 | COc1ccc2c3c(n(C)c2c1)[C@@H](CO)N(Cc1ccccc1F)CC31CCN(C(=O)C2CCOCC2)CC1 | 1.15%
4 | O=C(c1ccc(F)cc1)n1cc(C(=S)N2CCOCC2)c2ccccc21 | 9.22%
5 | CCOc1cc(N2CCOCC2)c(OCC)cc1NC(=O)COc1cccc(Cl)c1 | 3.04%
6 | C[C@@H]1CCCCO[C@H](CN(C)C(=O)C2CCCCC2)[C@@H](C)CN([C@@H](C)CO)C(=O)c2cc(NC(=O)Nc3ccccc3)ccc2O1 | 5.54%
7 | Nc1ccccc1C(=O)NC1CCCCNC1=O (configuration not stated) | -2.44%
8 | CCNC(=O)C[C@@H]1CC[C@@H]2[C@H](COC[C@H](O)CN2S(=O)(=O)c2ccc(Oc3ccccc3)cc2)O1 | -1.5%
9 | Cc1noc(C)c1S(=O)(=O)N(C)C[C@@H]1OCCCC[C@H](C)Oc2ccc(NC(=O)NC(C)C)cc2C(=O)N([C@H](C)CO)C[C@@H]1C | 1.67%
10 | COc1ccc(OCC(=O)Nc2ccc(N3CCC(C)CC3)cc2)cc1 | 1.34%
11 | Cc1cccc(OCC(O)CN2CCN(S(=O)(=O)c3ccc(C)cc3C)CC2)c1 (configuration not stated) | 35.7% (active)
12 | C/C=C/c1ccccc1[C@@H]1[C@@H](C#N)N(C(=O)Cc2ccccn2)[C@H]1CO | 0.68%
13 | Cc1ccc(S(=O)(=O)N2C[C@@H](O)COC[C@@H]3O[C@H](CC(=O)NCc4ccc(Cl)c(Cl)c4)CC[C@H]32)cc1 | 0.126%
14 | CO[C@@H]1CN(C)C(=O)c2ccc(NC(=O)c3ccccc3F)cc2OC[C@@H](C)N(CC2CCOCC2)C[C@H]1C | 1.64%
15 | C#CCOCCOCCOCCNc1nc(N2CCN(C(=O)[C@H](CCC(=O)O)n3cc(C(N)CO)nn3)CC2)nc(N2CCN(C(=O)[C@H](Cc3ccc(O)cc3)n3cc(C(N)[C@H](C)CC)nn3)CC2)n1 (some centres not stated) | 2.1%
16 | CN1C(=O)c2cc(NC(=O)c3ccno3)ccc2OC[C@H]2O[C@@H](CC(=O)NCC(F)(F)F)CC[C@@H]21 | -0.947%
17 | Cc1cc2c(cc1C)NC1(C[C@H]3CCC(=O)N4CC[C@@H](C1)[C@@H]34)C(=NC(C)(C)CC(C)(C)C)N2 (some centres not stated) | 54.9% (active)
18 | C[C@H](CO)N1C[C@H](C)[C@H](CN(C)C(=O)CCN(C)C)OCc2ccccc2-c2c(n(C)c3ccccc23)C1=O | 2.11%
19 | COc1ccccc1NC(=O)Nc1nc(CC(=O)Nc2ccccc2F)cs1 | 0.499%
20 | COCC(=O)Nc1ccc2c(c1)OC[C@@H](C)N(Cc1cocn1)C[C@@H](C)[C@@H](OC)CN(C)C2=O | -2.07%
21 | COc1cccc(S(=O)(=O)Nc2ccc3c(c2)[C@H]2C[C@H](CC(=O)N4CCCCC4)O[C@@H](CO)[C@H]2O3)c1 | 0.52%
22 | O=C(Cc1c[nH]c2ccccc12)N/N=C/c1cccc(F)c1 | 2.76%
23 | CC(C)CC#Cc1ccc([C@@H]2[C@@H](CO)N3C(=O)CN(C(=O)Nc4ccc(F)cc4)C[C@H]23)cc1 | 5.86%
24 | COc1ccc(C#Cc2ccc([C@H]3[C@H]4CN(C(=O)c5ccncc5)CC(=O)N4[C@H]3CO)cc2)cc1 | -4.11%

Row | SMILES | inhibition
25 | CN(C)C(=O)c1cccc(-c2ccc([C@H]3[C@H](CO)N4C(=O)CN(C(=O)C5CCCCC5)C[C@@H]34)cc2)c1 | -3%
26 | CC(=O)c1c(N2CCN(c3ccc(F)cc3)CC2)nc(=S)n(-c2ccccc2)c1C | 26.4% (active)
27 | COc1ccc(N2CCC(CNC(=S)Nc3c(C)cccc3C)C2)cc1 (configuration not stated) | 18.6%
28 | Cc1cc(N=Nc2ccc3ccccc3c2)ccc1O | 35.1% (active)
29 | Cc1noc(C)c1NC(=O)Nc1ccc2c(c1)CC(=O)N([C@H](C)CO)C[C@@H](C)[C@@H](CN(C)S(=O)(=O)c1ccc(Cl)cc1)O2 | -0.675%
30 | Cc1ccc(Nc2nc(Cl)c(C=O)s2)cc1 | -4.45%
31 | Oc1c(CN2CCCC2)cc(COCc2ccccc2)c2cccnc12 | 6.56%
32 | O=C(C[C@H]1CC[C@H]2[C@@H](COC[C@H](O)CN2C(=O)c2ccncc2)O1)NCc1cc(F)cc(F)c1 | -16%
33 | CCCC#Cc1ccc([C@H]2[C@H]3CN(C(=O)Nc4ccc(F)cc4)CC(=O)N3[C@H]2CO)cc1 | 0.647%
34 | O=C(c1ccc(F)cc1)n1c(=S)nc2ccccn21 | 37.5% (active)
35 | COc1cccc(CNC(=O)CN2C(=O)NC(Cc3ccccc3)(c3ccccc3)C2=O)c1 (configuration not stated) | -3.3%
36 | COCC#Cc1ccc([C@@H]2[C@H]3CN(C(=O)C4CCOCC4)CC(=O)N3[C@H]2CO)cc1 | -0.325%
37 | COc1ccc(CN(C)C[C@@H]2OCCCC[C@H](C)Oc3ccc(NS(=O)(=O)c4cccs4)cc3C(=O)N([C@H](C)CO)C[C@@H]2C)cc1 | 5.32%
38 | Nc1ccc(N=Nc2ccccc2Cl)c(N)n1 | 31.4% (active)
39 | O=C1Nc2cc(C(=O)N3CCC(N4CCCCC4)CC3)ccc2S/C1=C\c1ccccc1 | 32.5% (active)
40 | O=C(NCCCN1CCOCC1)c1cc(-c2ccc(Cl)cc2)on1 | -5.39%
41 | O=C1CC[C@@H]2CC3(C[C@@H]4CCN1[C@H]24)Nc1cc([N+](=O)[O-])ccc1NC3=NC1CCCCC1 (some centres not stated) | 5.39%
42 | O=S(=O)(NC1CCCCC1N1CCC(O)CC1)c1ccc(Cl)cc1 (configuration not stated) | 3.3%
43 | COc1cccc(S(=O)(=O)Nc2ccc3c(c2)[C@H]2C[C@H](CC(=O)O)O[C@H](CO)[C@H]2O3)c1 | -1.01%
44 | CSC(=S)N/N=C/c1c[nH]c2ccccc12 | 33.1% (active)
45 | COc1ccc(NC(=S)NCC2CCN(c3ccc(OC)cc3)C2)cc1 (configuration not stated) | 28.9% (active)
46 | O=S(=O)(c1ccccc1)N1[C@H](CO)[C@@H]2c3ccccc3NC[C@@H]21 | -1.25%
47 | O=C(C1CCCC1)N1CC(=O)N2[C@H](C1)[C@@H](c1ccc(-c3cccnc3)cc1)[C@@H]2CO | -2.09%
48 | O=C([C@H]1N[C@H]2c3ccc(-c4ccccc4)c(=O)n3C[C@H]2[C@@H]1CO)N1CCOCC1 | -1.96%

Row | SMILES | inhibition
49 | Cc1noc(C)c1NC(=O)N(C)C[C@@H]1OCCCC[C@@H](C)Oc2ccc(NC(=O)C3CCCCC3)cc2C(=O)N([C@@H](C)CO)C[C@H]1C | -0.114%
50 | CC(C)C#Cc1ccc([C@H]2[C@@H](CO)N3C(=O)CN(C(=O)Cc4ccccc4)C[C@H]23)cc1 | -0.595%
51 | C[C@@H]1CCCCO[C@H](CN(C)Cc2ccc(C(F)(F)F)cc2)[C@H](C)CN([C@@H](C)CO)C(=O)c2cc(N(C)C)ccc2O1 | 29.4% (active)
52 | CCN(CC)CCOc1ccc2c(c1)C(=NNC(=O)c1ccccn1)c1cc(OCCN(CC)CC)ccc1-2 | 56.9% (active)
53 | CCC(=O)N1C[C@H](C)[C@H](OC)CN(C)C(=O)c2cc(NC(=O)Nc3cccc(F)c3)ccc2OC[C@@H]1C | 2.75%
54 | COc1ccc(/C=C/C(=O)OCC(=O)NCc2cccs2)cc1OC | 2.43%
55 | O=C(O)c1ccc(N/N=C/c2cn(-c3ccccc3)nc2-c2cccs2)cc1 | 3.91%
56 | CO[C@@H]1CN(C)C(=O)c2ccc(NS(C)(=O)=O)cc2OC[C@H](C)NC[C@H]1C | -2.11%
57 | CC(O)c1ccc(OCCN(C)c2ccccn2)cc1 (configuration not stated) | -3.42%
58 | Cc1ccccc1S(=O)(=O)N1CC[C@H]2[C@H](CO)Nc3ccc(-c4cccc(F)c4)cc3[C@H]21 | -2.53%
59 | COc1ccc(CNC(=O)C[C@@H]2CC[C@H](NC(=O)c3cccc(F)c3)[C@H](CO)O2)cc1 | 0.518%
60 | N#Cc1ccc(-c2ccc(C3[C@@H]4CN(S(=O)(=O)c5ccccc5F)C[C@H]3N4)cc2)cc1 (some centres not stated) | -2.55% and -2.34%
61 | COc1ccc2c3c([nH]c2c1)[C@@H](CO)N(Cc1cccc(F)c1)CC31CN(CC2CC2)C1 | 23.8%
62 | COc1ccccc1C(=O)Nc1ccc2c(c1)C(=O)N(C)C[C@@H](OC)[C@@H](C)CN(C)[C@H](C)CO2 | -2.27%
63 | CCCC(C)NC(=O)C1CCN(C(=O)C2CC(=O)N(c3ccc(C)cc3)C2)CC1 (configuration not stated) | -6.07%
64 | Cc1noc(C)c1NC(=O)N(C)C[C@@H]1OCCCC[C@H](C)Oc2ccc(NC(=O)NC3CCCCC3)cc2C(=O)N([C@H](C)CO)C[C@H]1C | -0.856%
65 | CCCC#Cc1ccc([C@H]2[C@H]3CN(C(=O)c4cccnc4)CC(=O)N3[C@H]2CO)cc1 | 27.2% (active)
66 | COc1ccccc1NC(=O)N1CC(=O)N2[C@H](CO)[C@@H](c3ccc(C#Cc4ccc(F)cc4)cc3)[C@H]2C1 | 2.6%
67 | COc1ccc2c3c(n(C)c2c1)[C@H](CO)N(C(=O)Nc1cccc(F)c1)CC31CN(Cc2nccs2)C1 | 7.77%
68 | COc1cccc(-c2ccc([C@@H]3[C@H]4CN(C(=O)c5cccnc5)CC(=O)N4[C@H]3CO)cc2)c1 | 0.197%
69 | CN(C)CCNC(=O)c1ccc(-c2cn3c(-c4ccc(Oc5ccccc5)cc4)cnc3cn2)cc1 | 34.2% (active)
70 | O=C(Nc1nnc(SCc2c(Cl)cccc2Cl)s1)c1cccc([N+](=O)[O-])c1 | 1.85%
71 | CCCN1[C@@H]2c3ccc(-c4ccccc4)c(=O)n3C[C@@H]2[C@@H](CO)[C@@H]1C(=O)N(C)C | -2.05%
72 | COc1ccccc1NC(=O)Nc1nnc(Cc2ccc(F)cc2)s1 | 3.41%
